Only some compounds are listed: those with a hit (about 7.2% of all), similar ones and a draw of the others.
VLA-4 inh: inhibition in human VLA-4 binding assay, primary screen, VLA-4 allosteric modulator project, MLPCN library, flow cytometry, VLA-4 expressing cells. AID 2557, 2010. Integrin alpha-4 (Homo sapiens), P13612. inhibition, % (about 7 µM as worked out from the volumes in the protocol). 330,000 tested, 0.2% active. ligand binding flow cytometry; in the data active = inhibition above about 50%
ALR H2O2 inh: inhibitors of human ALR sulfhydryl oxidase, primary screen, biochemical, H2O2 detection, HRP-luminol luminescence, single point. FAD-linked sulfhydryl oxidase ALR (Homo sapiens), P55789. purified ALR, DTT oxidation. inhibition, % (no concentration beside the values). 290,000 tested, 3.8% active;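 active = mean replicate inhibition above about 79%, with every replicate also reaching it, limit read from the data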
Target sequence (P55789 whole entry, looked up): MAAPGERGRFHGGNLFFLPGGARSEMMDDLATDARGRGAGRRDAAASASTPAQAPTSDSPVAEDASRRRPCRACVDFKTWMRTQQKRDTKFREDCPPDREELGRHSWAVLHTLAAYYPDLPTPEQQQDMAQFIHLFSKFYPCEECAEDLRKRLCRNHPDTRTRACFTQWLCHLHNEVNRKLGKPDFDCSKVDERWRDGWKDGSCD
SUMO Mot1 rescue: yeast Mot1-301 growth rescue at high temperature, primary screen, SUMOylation pathway inhibitor project, S. cerevisiae, ATP luminescence, 38.5C; S. cerevisiae Mot1-301 growth rescue; percent above DMSO median, 100 means doubled; growth rescue, % at 18.8 µM; 320,000 tested, 1% active; AID 2716, 2010;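 active = every valid replicate shows activation above 250% relative to neutral control wells; inactive = the rest, any valid replicate at or below 250%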;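 note: OY570 slx delta 5 strain wells were the positive control but not used for scaling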
Efflux pump mplx: inhibitors of Candida efflux pumps in yeast, primary screen, S. cerevisiae, Nile Red, multiplex; S. cerevisiae Candida pump triplex; inhibition, % at 10 µM; 330,000 tested, 0.44% active; AID 485275, 2010;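 active = plate passing quality check with inhibition over a set limit, or well fluorescence over plate mean plus 4 SD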;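 note: Nile Red retained in pooled yeast measured as flow cytometry median fluorescence; 0% = buffer negative control and 100% = Enniatin B positive control; higher means more Nile Red kept so more efflux inhibition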
Bfl-1 A1 inh: caspase 3/7 activation in MEF A1-2A-BIM cells, primary screen, A1 inhibitor project, cell-based, luminescence, HTS. Caspase-Glo 3/7 luminescence, 3 h; percent of clofoctol response, vehicle zero. caspase activation, % (concentration not given with the values). 330,000 tested, 0.066% active. AID 2462, 2010;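 active = over half of replicate activation scores above 10%, or exactly half above 10 with the replicate mean above 10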
AHR act: AHR activators, primary screen, cell-based, luminescence, luciferase reporter, human. AHR-responsive luciferase reporter cells. activation, % at 5 µM. 320,000 tested, 2.5% active. AID 2796, 2010; in the data active = activation above about 47%;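 note: 0% = vehicle wells and 100% = reference agonist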
The depositor's hits bear a star.

Screening O=C1CCCCCN1CP(=O)(O)CN1CCCCCC1=O returned VLA-4 inh 8, ALR H2O2 inh -6, SUMO Mot1 rescue 564*, Efflux pump mplx 0, Bfl-1 A1 inh 0 and AHR act -3.
N#C/C(=C(/O)CN1CCOCC1)c1nc(-c2ccccc2)cs1 was read as VLA-4 inh -61, ALR H2O2 inh 36, SUMO Mot1 rescue 1, Efflux pump mplx 0, Bfl-1 A1 inh 0 and AHR act 6.
`O=C(NNC(=O)c1ccc(-n2cncn2)c([N+](=O)[O-])c1)c1cccc(Cl)c1` gave VLA-4 inh 1, ALR H2O2 inh -10, SUMO Mot1 rescue -2, Efflux pump mplx 0, Bfl-1 A1 inh -5 and AHR act 4.
Screening O=C(Nc1cccc(-c2cnc3ccccc3n2)c1)c1cccc(NC(=O)c2ccco2)c1 returned VLA-4 inh -37, ALR H2O2 inh 2, SUMO Mot1 rescue 5, Efflux pump mplx 0 and AHR act 16.
Screening COc1c(O)cccc1/C=N/NC(=O)Cn1ccnc1C returned VLA-4 inh -2, ALR H2O2 inh 47, SUMO Mot1 rescue 0, Efflux pump mplx 0, Bfl-1 A1 inh 0 and AHR act 3.
O=c1c(Cl)c(N2CCN(c3ccccc3)CC2)cnn1C12CC3CC(CC(C3)C1)C2 was read as VLA-4 inh 10, ALR H2O2 inh 86*, SUMO Mot1 rescue 215, Efflux pump mplx 0, Bfl-1 A1 inh 1 and AHR act 1.
Cc1nnc(NC(=O)c2ccccc2Br)s1 was read as VLA-4 inh 3, ALR H2O2 inh 5, SUMO Mot1 rescue 302*, Efflux pump mplx 0, Bfl-1 A1 inh 0 and AHR act 3.
For N#CCC(=O)Nc1ccc(C(=O)OCC(=O)Nc2ccc3ccccc3c2)cc1 the results were VLA-4 inh 11, ALR H2O2 inh 92*, SUMO Mot1 rescue 15, Efflux pump mplx 0, Bfl-1 A1 inh 0 and AHR act 9.
For Nc1ccccc1N1C(=O)c2cccc3cccc(c23)C1=O the results were VLA-4 inh 17, ALR H2O2 inh -14, SUMO Mot1 rescue -8, Efflux pump mplx 0, Bfl-1 A1 inh 0 and AHR act 67*.
`FC(F)(F)c1ccc(-c2n[nH]c(=S)o2)nc1` gave VLA-4 inh 7, ALR H2O2 inh 13, SUMO Mot1 rescue -9, Efflux pump mplx 0, Bfl-1 A1 inh 0 and AHR act -2.
`O=c1cc(-c2ccc(O)c(O)c2)oc2cc(O)c([C@@H]3O[C@H](CO)[C@@H](O)[C@H](O)[C@H]3O)c(O)c12` gave VLA-4 inh 12, ALR H2O2 inh 99*, SUMO Mot1 rescue 0, Efflux pump mplx 0, Bfl-1 A1 inh 1 and AHR act -2.
`Cc1[nH]n(-c2ccccc2)c(=O)c1N=Nc1ccc(F)cc1` gave VLA-4 inh 0, SUMO Mot1 rescue 15, Efflux pump mplx 0, Bfl-1 A1 inh -1 and AHR act 65*.
`CCN(CC)c1ccc2c(C)cc(=O)oc2c1` gave VLA-4 inh 14, ALR H2O2 inh 99*, SUMO Mot1 rescue -21, Efflux pump mplx 0, Bfl-1 A1 inh 0 and AHR act 0.
COc1ccc(-c2csc(NC(C)=O)n2)cc1OC was read as VLA-4 inh 1, ALR H2O2 inh 11, SUMO Mot1 rescue 9, Efflux pump mplx 0, Bfl-1 A1 inh -1 and AHR act 3.
`NC(N)=N/N=C/c1ccccc1OC(F)F` gave VLA-4 inh -16, ALR H2O2 inh 3, SUMO Mot1 rescue -7, Efflux pump mplx 0, Bfl-1 A1 inh -1 and AHR act 26.
`Cc1ccccc1NCc1ccccc1O` gave VLA-4 inh 0, ALR H2O2 inh 100*, SUMO Mot1 rescue -13, Efflux pump mplx 0, Bfl-1 A1 inh 0 and AHR act -4.

Screening data from PubChem.
